The campaign covered roughly 39,000 compounds. About 3,300 (8.5%) were called active. Shown is part of a subset that was picked to be rich in actives.

This assay has as its system HepG2. As to the kind of experiment: cytotoxicity call (relative viability < 0.9). To be noted: 10 µM.
Regarding `Cc1ccccc1-c1ccc2c(c1)O[C@H](CN(C)C(=O)Nc1ccc(C(F)(F)F)cc1)[C@H](C)CN([C@H](C)CO)S2(=O)=O`, the cytotoxicity call was “inactive”.
As to `Cc1ccc(S(=O)(=O)N(C)C[C@H]2Oc3ccc(NC(=O)Nc4ccc(C(F)(F)F)cc4)cc3C(=O)N([C@@H](C)CO)C[C@@H]2C)cc1`, the cytotoxicity call was “inactive”.
For the molecule `C[C@@H]1CN([C@@H](C)CO)C(=O)c2c(c3ccccc3n2C)-c2ccccc2CO[C@@H]1CN(C)C(=O)[C@H](C)c1ccccc1`, the cytotoxicity call is “inactive”.
On to `C[C@H]1CCCCO[C@H](CN(C)Cc2ccc(C(=O)Nc3ccccc3N)cc2)[C@@H](C)CN([C@@H](C)CO)C(=O)c2cc(N(C)C)ccc2O1`, for which the cytotoxicity call was “inactive”.
In the case of `Cc1noc(C)c1NC(=O)Nc1ccc2c(c1)CC(=O)N([C@H](C)CO)C[C@H](C)[C@@H](CN(C)Cc1ccc(C(=O)Nc3ccccc3N)cc1)O2` it was “inactive”.
For `CC(C)(C)c1csc(-c2ccc(-c3cccs3)s2)n1`, the cytotoxicity call was “inactive”.
In the case of `CN[C@H]1CCS(=O)(=O)C1` it was “inactive”; in that of `CCNC(=O)c1csc(N)n1`, “inactive”; in that of `C[C@@H]1CN([C@H](C)CO)C(=O)c2cc(C3=CCCCC3)cnc2O[C@H]1CN(C)C(=O)CN1CCOCC1`, “active”.
For `C[C@H](CO)N1C[C@H](C)[C@H](CN(C)Cc2ccc(C(=O)Nc3ccccc3N)cc2)Oc2ccc(NC(=O)Nc3ccc(C(F)(F)F)cc3)cc2CC1=O`, the cytotoxicity call was “active”.
In the case of `CS(=O)(=O)N1C[C@H](O)COC[C@@H]2O[C@@H](CC(=O)NCCc3ccncc3)CC[C@H]21` it was “inactive”; in that of `C[C@@H]1CCCCO[C@H](CN(C)C(=O)CCC(F)(F)F)[C@@H](C)CN([C@H](C)CO)C(=O)c2cc(NC(=O)Nc3ccccc3)ccc2O1`, “inactive”.
Consider `COCCOC(=O)N1C(=O)[C@@]2(c3cc(C#CCNC(N)=O)ccc31)[C@H](C(=O)N1CCc3cc(OC)c(OC)cc3C1)[C@H]1C(=O)O[C@H](c3ccccc3)[C@H](c3ccccc3)N1[C@@H]2c1ccccc1OCCO`, for which the cytotoxicity call is “inactive”.
In the case of `Cc1noc(C)c1S(=O)(=O)Nc1ccc2c(c1)C(=O)N([C@H](C)CO)C[C@@H](C)[C@H](CN(C)Cc1ccc(C(F)(F)F)cc1)OCCCC[C@@H](C)O2` it was “inactive”; in that of `C[C@H](CO)N1C[C@H](C)[C@H](CN(C)S(=O)(=O)c2ccc(-c3ccccc3)cc2)OCc2cn(nn2)CCCC1=O`, “inactive”; in that of `C[C@@H]1CN([C@@H](C)CO)C(=O)c2cc(NC(=O)Cc3ccccc3)ccc2O[C@@H]1CN(C)Cc1ccc(-c2ccccc2)cc1`, “active”.
Take `C#CCN(O[C@@H](/C=C/[C@@H](O)CCn1cc(-c2cccc(/C=C/C(=O)NO)c2)nn1)C1CC1)[C@@H](Cc1ccccc1)C(=O)OC`: the cytotoxicity call was “inactive”.
Consider `COc1ccc(NC(=O)Nc2ccc3c(c2)C(=O)N([C@@H](C)CO)C[C@H](C)[C@H](CN(C)Cc2ccc(C(=O)O)cc2)OCCCC[C@H](C)O3)cc1`, for which the cytotoxicity call was “inactive”.
As for `C[C@H](N)C(=O)N[C@@]1(C(=O)O)C[C@@H](Sc2nnc[nH]2)[C@H]2[C@H](C(=O)O)[C@H]21`, the entry is “inactive”; as for `COc1ccc(CN(C)C[C@@H]2OCCCC[C@@H](C)Oc3ccc(NC(=O)Nc4ccc(C(F)(F)F)cc4)cc3C(=O)N([C@H](C)CO)C[C@@H]2C)cc1`, “active”.
For `C[C@H](CO)N1C[C@H](C)[C@@H](CN(C)Cc2ccc(-c3ccccc3)cc2)Oc2ccc(NC(=O)Cn3cnnn3)cc2CC1=O`, the cytotoxicity call is “inactive”.
As for `CCOC(=O)[C@H]1C/C=C/C[C@H](C(=O)OCC)C(=O)O[C@H]2[C@@H](OC)O[C@H](CO)[C@@H](OC(=O)Nc3ccc(OC)cc3)[C@@H]2OC1=O`, the cytotoxicity call is “inactive”.
On to `C[C@@H]1CCCCO[C@@H](CN(C)Cc2ccc3c(c2)OCO3)[C@H](C)CN([C@@H](C)CO)C(=O)c2cc(NS(=O)(=O)c3ccc(F)cc3)ccc2O1`, for which the cytotoxicity call is “inactive”.
As for `CC(C)=CCc1c(O)cc2oc(C)cc(=O)c2c1O`, the entry is “inactive”.
In the case of `CO[C@@H]1CN(C)C(=O)c2cc(NC(=O)c3cc(C)on3)ccc2OC[C@@H](C)N(C(=O)C2CCC2)C[C@H]1C` it was “inactive”; in that of `C[C@@H]1CCCCO[C@@H](CN(C)C(=O)Nc2ccccc2)[C@H](C)CN([C@@H](C)CO)C(=O)c2cc(NC(=O)Nc3ccccc3)ccc2O1`, “inactive”; in that of `CO[C@H](CN(C)S(=O)(=O)c1ccc(F)cc1)[C@@H](C)CN([C@H](C)CO)S(=O)(=O)c1cccc(Cl)c1`, “inactive”.
As for `C[C@H]1CN([C@@H](C)CO)C(=O)c2cc(NC(=O)Nc3ccc(C(F)(F)F)cc3)ccc2O[C@H]1CN(C)C(=O)NC1CCCCC1`, the entry is “inactive”; as for `CC(C)NC(=O)N[C@@H]1C=C[C@@H](CC(=O)O)O[C@H]1CO`, “inactive”; as for `COc1ccc(NC(=O)Nc2ccc3c(c2)[C@H]2C[C@H](CC(=O)NCc4ccccn4)O[C@@H](CO)[C@H]2O3)cc1`, “inactive”.
In the case of `O=C(CCCCCCC(=O)Nc1ccc([C@H]2O[C@@H](CSc3ccncc3)C[C@@H](c3ccccc3)O2)cc1)NO`, the cytotoxicity call is “inactive”.
In the case of `O=C(NO)c1ccc(-c2cn(CC(=O)N3CCOCC3)nn2)s1` it was “inactive”; in that of `C[C@@H]1CCCCO[C@@H](CN(C)Cc2ccc(Cl)c(Cl)c2)[C@@H](C)CN([C@@H](C)CO)C(=O)c2cc(NS(=O)(=O)c3ccccc3)ccc2O1`, “inactive”.
With `COc1ccc([C@@H](N)c2ccncc2)cc1`, the cytotoxicity call is “inactive”.
`C[C@@H]1CCCCO[C@H](CN(C)C(=O)Nc2cccc3ccccc23)[C@@H](C)CN([C@H](C)CO)C(=O)c2cc(NC(=O)c3ccccc3)ccc2O1`: the cytotoxicity call was “inactive”.
As for `C[C@H](CO)N1C[C@H](C)[C@@H](CN(C)S(=O)(=O)c2ccccc2)OCCCC[C@H](C)Oc2ccc(NC(=O)Nc3ccc(F)cc3)cc2C1=O`, the entry is “inactive”.
As for `CCOc1ccccc1OCCNC(C)Cc1ccc(OC)c(S(N)(=O)=O)c1.Cl` (stereo not given), the entry is “inactive”.
As for `NC(=O)CSCC(=O)Nc1ccccc1F`, the entry is “inactive”; as for `C[C@H]1CCCCO[C@H](CN(C)Cc2ccc(C(=O)O)cc2)[C@@H](C)CN([C@@H](C)CO)C(=O)c2cc(NC(=O)Nc3ccc(C(F)(F)F)cc3)ccc2O1`, “inactive”; as for `CC(C)(C)NC(=O)[C@@H]1CN(Cc2cccnc2)CCN1C[C@@H](O)C[C@@H](Cc1ccccc1)C(=O)N[C@@H]1c2ccccc2C[C@@H]1O`, “inactive”.
With `C=CCNC(=O)[C@@H]1[C@H]2C(=O)O[C@H](c3ccccc3)[C@H](c3ccccc3)N2[C@H](c2ccccc2OCCO)[C@@]12C(=O)Nc1ccc(C#Cc3ccc(OC)cc3)cc12`, the cytotoxicity call was “inactive”.
Consider `CCN(CC)CCCC(C)Nc1c2ccc(Cl)cc2nc2ccc(OC)cc12.Cl.Cl` (stereo not given), for which the cytotoxicity call is “active”.
As for `C[C@H](CO)N1C[C@H](C)[C@H](CN(C)CC2CCCCC2)OCCCC[C@H](C)Oc2ccc(NS(=O)(=O)c3ccc(F)cc3)cc2C1=O`, the entry is “active”.

The values above are taken from the antibiotic and cytotoxicity screens of Wong et al. (2023).
